High-throughput results (PubChem BioAssay)
GPR151 ag: activators of human GPR151. 650,000 tested, 1% active. activation, % at 11.2 µM. AID 1508602. Q8TDV0. PathHunter beta-arrestin GPR151 cells, luminescence; in the data active = activation above about 4.9%;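 note: 0% = median of compound wells and 100% = cells with positive control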
TEAD-YAP inh: TEAD-YAP interaction inhibition; 640,000 tested, 1.4% active; HEK-TIYL cells, TEAD-Gal4/YAP UAS-luciferase luminescence; inhibition, % at 9.12 µM; in the data active = inhibition above about 32%;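 note: 0% = median of test compound wells and 100% = reference inhibitor wells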
FBW7 activator: activators of human E3 ligase FBW7. AlphaScreen FBW7–phospho-cyclin E peptide binding, activator screen. normalized activity (activation), % at 26.1 µM. 650,000 tested, 0.13% active. AID 1259310; in the data active = normalized activity above about 1.9%;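 note: purified mutant Fbw7 with reduced substrate affinity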
Target sequence (Q969H0 whole entry, looked up): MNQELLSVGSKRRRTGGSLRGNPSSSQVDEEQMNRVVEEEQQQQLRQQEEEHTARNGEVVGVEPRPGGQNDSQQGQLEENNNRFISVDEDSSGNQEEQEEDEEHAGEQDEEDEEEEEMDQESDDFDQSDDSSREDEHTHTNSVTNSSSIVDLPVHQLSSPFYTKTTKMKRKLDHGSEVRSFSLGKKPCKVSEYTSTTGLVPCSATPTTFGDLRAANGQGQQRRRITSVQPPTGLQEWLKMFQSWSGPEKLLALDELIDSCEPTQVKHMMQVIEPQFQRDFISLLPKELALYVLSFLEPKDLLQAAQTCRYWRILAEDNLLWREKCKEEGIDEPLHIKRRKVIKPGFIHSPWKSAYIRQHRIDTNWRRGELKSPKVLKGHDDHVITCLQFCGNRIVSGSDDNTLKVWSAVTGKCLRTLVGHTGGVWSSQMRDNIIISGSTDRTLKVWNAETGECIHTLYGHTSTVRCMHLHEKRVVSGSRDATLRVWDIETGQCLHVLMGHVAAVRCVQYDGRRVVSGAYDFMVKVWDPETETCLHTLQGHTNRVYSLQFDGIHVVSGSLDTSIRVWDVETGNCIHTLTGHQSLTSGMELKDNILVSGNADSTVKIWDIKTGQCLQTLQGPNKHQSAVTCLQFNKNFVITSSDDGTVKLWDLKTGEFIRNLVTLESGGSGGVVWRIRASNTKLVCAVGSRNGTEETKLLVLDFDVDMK
MITF primary: human MITF inhibition, primary screen | inhibition, % at 2.6 µM | 650,000 tested, 0.91% active | AlphaScreen MITF homodimerization, bead proximity signal | O75030; in the data active = inhibition above about 50%;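 note: 0% = vehicle wells with protein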
An asterisk follows results filed as active. Compounds with a hit are over-represented: about 3.4% of the library has one in this group of screens.

SMILES | GPR151 ag | TEAD-YAP inh | FBW7 activator | MITF primary
O=C(c1n[nH]c(=O)c2ccccc12)N1CCN(c2cccc(Cl)c2)CC1 | 0 | 55* | 0 | -5
CCOC(=O)CSc1nc2c(sc(=S)n2Cc2ccccc2)c(=O)n1-c1cccc(Cl)c1 | 0 | 10 | 0 | 3
N#CC1=C(SCC(=O)Nc2ccc(Cl)c(Cl)c2)NC(=O)CC1c1ccccc1 (configuration not stated) | -2 | 66* | 0 | -9
CCOC(=O)c1cnn(-c2nc(C)nc3sc(-c4ccccc4)cc23)c1/N=C/N(C)C | 2 | 34* | 0 | 0
O=C(CC1C(=O)NCCN1Cc1ccc2ccccc2c1)NCCCOc1cccnc1 (configuration not stated) | -1 | -6 | 0 | -5
Cc1sc(NC(=O)c2ccc3c(c2)OCO3)c(C(N)=O)c1-c1ccccc1 | 0 | 90* | 0 | -2
Cc1ccc(-c2nnc(Sc3nc4ccccc4s3)c3ccccc23)cc1S(=O)(=O)N(C)C | -1 | -2 | 0 | 8
O=C(O)c1ccc(N=Cc2sc3ccccc3c2O)cc1 | -4 | 52* | 0 | -3
O=C1CC(c2ccc3c(c2)OCO3)Sc2nc3ccccc3n21 (configuration not stated) | -1 | 76* | 0 | -3
CC(C)C(CO)Nc1nccn2c(-c3cccc(NS(C)(=O)=O)c3)cnc12 (configuration not stated) | -1 | 55* | -1 | -8
Cc1ccccc1CN1CCN(S(=O)(=O)c2cc(Cl)ccc2Cl)CC1 | 1 | 5 | 0 | 3
Oc1c(C(Nc2cccnc2)c2ccccc2F)ccc2cccnc12 (configuration not stated) | -2 | 75* | -1 | 51*
C=CCNS(=O)(=O)c1cc(C(=O)Nc2cc(Cl)cc(Cl)c2)ccc1F | -2 | -16 | 0 | -9
COc1ccc(C2CC(=O)N(CC(=O)c3ccccc3)c3ccccc3S2)cc1OC (configuration not stated) | 2 | 76* | 0 | 5
COc1ccc(NCc2ccc(O)c3ncccc23)cc1 | 0 | -9 | -2 | 73*
CCCCN(CC)S(=O)(=O)c1ccc(C(=O)Nc2ccc3sc(C)nc3c2)cc1 | 0 | 53* | 0 | 21
NC(=O)c1c(NC(=O)c2ccccc2)sc2c1CCCCC2 | 1 | -12 | 0 | 12
COc1ccccc1NC(=O)CSc1nnc(-c2cccnc2)n1-c1ccccc1C | 0 | 70* | 0 | 12
CCOc1ccc(N2C(=O)/C(=C/c3ccc(OC)c(OC)c3)NC2=S)cc1 | 0 | 1 | 0 | 6
O=C(O)Cc1ccc(N2C(=O)/C(=C\c3ccco3)SC2=S)cc1 | -2 | 6 | -1 | 76*
COc1cc(NC(=O)c2ccc3c(c2)C(=O)N(c2cccc(C)c2C)C3=O)c(C(=O)O)cc1OC | 1 | 2 | 0 | -3
O=C(N/N=C/c1ccc(O)c2ncccc12)c1ccc(F)cc1 | 0 | 27 | 0 | 113*
CC1CCCN(C2CCC(=O)N(Cc3cccc(F)c3)CC2)C1 (configuration not stated) | 0 | -4 | 1 | 3
OCCNc1nc(Nc2ccncn2)nc2c1ncn2-c1ccccc1 | 0 | 3 | 0 | 9
CCN(CC)c1ccc(/C=N/Nc2ncnc(N)c2[N+](=O)[O-])cc1 | -9 | 91* | -1 | -13
SMILES | GPR151 ag | TEAD-YAP inh | FBW7 activator | MITF primary
c1cncc(CCNc2ccc3ncc(-c4cc5ccccc5s4)n3n2)c1 | 0 | 73* | 0 | 14
O=c1oc2ccccc2cc1-c1cn2c(n1)sc1ccccc12 | 0 | 80* | 0 | -4
CCOC(=O)c1sc2nccc(N(C)C)c2c1N | 2 | -18 | 0 | 3
Cc1cnc(NCc2ccc3c(c2)OCO3)nc1Nc1ccc(N2CCOCC2)cc1 | -1 | 42* | 0 | 16
COc1ccccc1NC(=O)N1CCC(Oc2ccc(-c3ccc(N(C)C)nc3)cc2)CC1 | -1 | 35* | 0 | 14
C=CCN1C(=O)/C(=C/c2cc(C)n(-c3cccc(C(=O)O)c3C)c2C)C(=O)NC1=S | 0 | 9 | 0 | 53*
COc1ccc(-c2nc(Nc3ccc(N4CCOCC4)cc3)nc(OC)n2)cn1 | 2 | 3 | 0 | 6
CCN(CC)c1ccc(C2N(S(=O)(=O)c3ccc(C)cc3)CCN2S(=O)(=O)c2ccc(C)cc2)cc1 | -1 | -5 | 0 | -2
O=C(NCc1cccnc1)c1cccc(NC2CCN(Cc3ccccc3)CC2)n1 | 2 | -9 | 0 | 11
NC(=O)C1(N2CCCCC2)CCN(S(=O)(=O)c2ccc(OC(F)(F)F)cc2)CC1 | 0 | -1 | 0 | -4
Cc1cc(C)c2nc3c(cc2c1)CN(CCCO)C(=NCC1CCCO1)S3 (configuration not stated) | 3 | -6 | 0 | -2
CC(=O)N1CCc2c(sc(NC(=O)c3ccccc3Cl)c2C#N)C1 | 3 | 11 | 0 | -8
COc1ccc(C(=O)Nn2c(SCC(=O)NCC3CCCO3)nc3ccccc3c2=O)cc1 (configuration not stated) | -1 | 84* | 0 | -4
CCOc1ccc(NC(=O)c2cccc(OC)c2)c([N+](=O)[O-])c1 | -3 | 32* | 0 | 22
